Assay results reported in PubChem BioAssay AID588689 (Southern Research Specialized Biocontainment Screening …, 2011).
About 1,000 (0.29%) of roughly 340,000 compounds were called active. No stated cut-off is given here; in the data, inconclusive means inhibition above about 29% without an active follow-up result; inactive means below that. Only a sample is shown. Entries with a potency or affinity are not part of this list.

Biological target: Genome polyprotein (Dengue virus type 2 (strain 16681-PDK53)) (UniProt P29991)
Assay: Dengue-2 NS5 methyltransferase inhibitors, primary screen, biochemical, confirmation dose response (AID 588689)
Conditions: Dengue-2 NS5 methyltransferase capping enzyme assay, at 25 µM, stronger effect = higher value
[1] = measured here: pilot screen replicate inhibition

| SMILES | inhibition | inhibition [1] [%] |
| --- | --- | --- |
| CCOC(=O)[C@H](C)N1[C@H](C)[C@H](c2ccccc2)Oc2ccc(Cl)cc2S1(=O)=O | -5.21% (inactive) |  |
| Cc1ccc2cc(C=O)c(N(C)C)nc2c1 | 1.3% (inactive) |  |
| Cc1ccc2cc(C=O)c(Cl)nc2c1 | -3.88% (inactive) |  |
| COc1ccc(C(=O)NC2CCCCCCC2)cc1OC | -1.55% (inactive) |  |
| CCN=c1scc(C)n1/N=C/c1ccsc1 | 2.4% (inactive) |  |
| CN=c1scc(C)n1/N=C/c1ccc(O)cc1O | 2.07% (inactive) |  |
| CN=c1scc(-c2ccco2)n1/N=C/c1ccc(O)c(O)c1 | -2.15% (inactive) |  |
| CCN=c1scc(C)n1/N=C/c1cc(Br)c(O)c(Br)c1 | 9.36% (inactive) |  |
| CC(C)N=c1scc(-c2cccs2)n1/N=C/c1ccc(O)c(O)c1O | 16.7% (inactive) |  |
| CN=c1scc(-c2ccccc2F)n1/N=C/c1ccc(O)c(O)c1O | 26.9% (inactive) |  |
| CCN=c1scc(-c2ccco2)n1/N=C/c1ccc(O)cc1 | 4.53% (inactive) |  |
| CN=c1scc(-c2cccs2)n1/N=C/c1ccccc1O | -0.73% (inactive) |  |
| COc1ccc(S(=O)(=O)NCCCN2CCCC2=O)cc1OC | -6.1% (inactive) |  |
| CC(C)(C)[C@@H]1C=C(C(=O)O)[C@H](c2ccc(Cl)cc2)N1S(=O)(=O)c1ccccc1 | -3.97% (inactive) | -4.61 |
| Cn1c(SCC(=O)Nc2ccccc2)nc2c([nH]c3ccccc32)c1=O | -11.1% (inactive) |  |
| Nc1ccn([C@@H]2O[C@H](CNC(=O)[C@@H](Cc3cccnc3)NC=O)[C@@H](O)[C@H]2O)c(=O)n1 | -7.38% (inactive) |  |
| Cc1cc2nc(C)c3c(n2n1)CCC3 | -6.57% (inactive) |  |
| Nn1c(COc2ccccc2F)nnc1SCC(=O)NC1CCCC1 | -8.38% (inactive) |  |
| O=C1c2ccccc2NC(c2ccc(-c3ccc(F)cc3)o2)N1O (stereo not drawn) | 13.4% (inactive) |  |
| CC1=NN(c2ccc(C)cc2)C(=O)/C1=C/c1ccc(-c2cc([N+](=O)[O-])ccc2O)o1 | 21.8% (inactive) |  |
| O=C(O)c1ccccc1-c1ccc(/C=C2\SC(=O)N(c3ccccc3)C2=O)o1 | 25.1% (inactive) |  |
| CCCOC(=O)c1cc(-c2ccc(/C=C3/C(=O)N(C)C(=O)C(C#N)=C3C)o2)ccc1Cl | -12.3% (inactive) | -8.18 |
| Cc1ccc(CN2C(=O)N/C(=C/c3ccc(-c4ccc(C(=O)O)cc4)o3)C2=O)cc1 | 14.9% (inactive) |  |

| SMILES | inhibition | inhibition [1] [%] |
| --- | --- | --- |
| Cc1c(C(=O)O)cccc1-c1ccc(/C=C2/NC(=O)N(c3ccccc3)C2=O)o1 | -1.55% (inactive) |  |
| CCOC(=O)c1cc(-c2ccc(/C=N\n3cnnc3)o2)ccc1Cl | -3.91% (inactive) |  |
| CC1=NN(c2ccc(Cl)c(C(=O)O)c2)C(=O)C1 | 10.9% (inactive) |  |
| CN1C(=O)/C(=C/c2ccc(-c3ccccc3[N+](=O)[O-])o2)SC1=Nc1ccc(Cl)c(C(=O)O)c1 | 24.5% (inactive) |  |
| O=C(Nc1ccccc1N1CCCCC1)c1cc(S(=O)(=O)N2CCOCC2)ccc1Cl | -0.73% (inactive) |  |
| C#CC[N+](C)(C)CC#Cc1ccccc1 | -1.48% (inactive) |  |
| O=C1CC(c2ccccc2)CC(O)=C1C=NCc1ccc(Cl)c(Cl)c1 (stereo not drawn) | 3.34% (inactive) |  |
| CC1(C)CC(=O)C(C(N)=NC(=O)c2ccccc2)=C(O)C1 | 0% (inactive) |  |
| CC(=O)c1c(C)[nH]c(C(=O)OCC(=O)N2CCc3ccccc32)c1C | -4.77% (inactive) |  |
| CCCCc1cc(=O)oc2cc(OCC(=O)N3CCc4ccccc43)ccc12 | -4.8% (inactive) |  |
| CCc1ccc(N2C(=O)CC(Cn3nc(C)cc3C)C2=O)cc1 (stereo not drawn) | -5.48% (inactive) |  |
| CN(C)S(=O)(=O)c1cccc(NC(=O)/C=C/c2ccc(S(=O)(=O)N3CCOCC3)cc2)c1 | -0.74% (inactive) |  |
| COC(=O)c1ccccc1-c1ccc(/C=C2\C(=O)N(c3ccccc3)N=C2c2ccccc2)o1 | 1.6% (inactive) |  |
| CC1=NN(c2ccc(C(=O)O)cc2)C(=O)/C1=C/c1ccc(-c2ccccc2F)o1 | 51.9% (inactive) |  |
| CC1=NN(c2cccc(C(=O)O)c2)C(=O)/C1=C\C=C\c1ccco1 | 19.1% (inactive) |  |
| CCOC(=O)c1ccc(N2N=C(C)/C(=C/C=C/c3ccco3)C2=O)cc1 | 10.2% (inactive) |  |
| O=C(c1ccccc1[N+](=O)[O-])N1CCCC(C(=O)N2CCCCCC2)C1 (stereo not drawn) | 0% (inactive) |  |
| CCCSc1nnc(NC(=O)c2nc(SC)ncc2Cl)s1 | 0% (inactive) |  |
| C=CCSc1nnc(NC(=O)c2nc(SCC)ncc2Cl)s1 | -6.43% (inactive) |  |
| O=C(Nc1ccc(F)cc1)c1nc(S(=O)(=O)Cc2ccccc2)ncc1Cl | -51.9% (inactive) |  |
| CCc1ccc(NC(=O)c2nc(S(=O)(=O)Cc3ccccc3)ncc2Cl)cc1 | -51.9% (inactive) |  |
| COc1ccc([N+](=O)[O-])cc1NC(=O)CCN1CCOCC1 | -1.96% (inactive) |  |
| COc1ccc(N(CC(=O)N/N=C/c2ccc(-c3ccc([N+](=O)[O-])cc3)o2)S(=O)(=O)c2ccc(C)cc2)cc1Cl | -4.14% (inactive) |  |
